IMPase cell inh: IMPase inhibition in cells. P97697. CHO-M1 cells, IP1 accumulation, HTRF TR-FRET ratio. inhibition (IP1 accumulation), % at 46.1 µM. 120,000 tested, under 10 active. AID 901; active = well fitted curve in the direction sought with a large enough effect in the signal ratio, not every such curve was filed as active; inconclusive = small, poorly fitted or top-dose-only effect, or a change in a side signal; inactive = no such curve, though single readings can be large or run the other way; the % refers to the signal ratio;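 also: cells stimulated with carbachol in lithium chloride buffer; plate controls were DMSO basal wells for no effect and reference inhibitor wells for full effect; higher means more IMPase inhibition seen as more IP1 and lower FRET ratio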
Target sequence (P97697 whole entry, looked up): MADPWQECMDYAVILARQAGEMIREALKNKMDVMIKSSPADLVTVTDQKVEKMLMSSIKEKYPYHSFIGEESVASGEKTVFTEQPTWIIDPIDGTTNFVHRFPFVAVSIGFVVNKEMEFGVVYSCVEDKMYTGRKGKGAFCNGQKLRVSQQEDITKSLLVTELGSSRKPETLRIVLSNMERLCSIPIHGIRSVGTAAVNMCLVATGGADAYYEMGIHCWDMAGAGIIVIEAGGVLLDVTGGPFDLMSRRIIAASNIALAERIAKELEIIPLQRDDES
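Cellular IMPase inhibition is scored as a rise in cytosolic IP1, detected by competitive TR-FRET between d2-labelled IP1 and a europium anti-IP1 antibody. M1-expressing CHO cells were stimulated with carbachol for 30 min at 37C, with lithium (50 mM LiCl) present in the buffer.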
HPGD inh: blocks human HPGD enzyme activity; P15428; purified HPGD, NADH fluorescence kinetic, PGE2 substrate; Potency, µM, for the others: top-dose activity change, negative = inhibition, usual class: inhibitors; 150,000 compounds, 4.3% hits; AID 894; also: potency is read from the fitted curve at half-maximal effect
Target sequence (P15428 whole entry, looked up): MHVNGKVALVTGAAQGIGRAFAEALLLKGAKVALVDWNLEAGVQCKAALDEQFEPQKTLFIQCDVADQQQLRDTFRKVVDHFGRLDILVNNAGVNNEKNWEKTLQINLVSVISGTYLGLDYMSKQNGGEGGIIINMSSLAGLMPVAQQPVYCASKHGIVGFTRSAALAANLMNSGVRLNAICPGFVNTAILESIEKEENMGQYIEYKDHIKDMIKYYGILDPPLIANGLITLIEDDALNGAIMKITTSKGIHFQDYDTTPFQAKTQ
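20 nM HPGD preincubated 15 min at room temperature with compound in 50 mM Tris-HCl pH 8, 0.01% Tween 20. Started with 1 mM NAD+ and 30 uM prostaglandin E2; NADH fluorescence (360/450 nm) read 5 times over 30-s intervals, last minus first.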
ALDH1A1 block: ALDH1A1 (human) enzyme inhibition | P00352 | Purified ALDH1A1, NADH fluorescence, propionaldehyde substrate | Potency, µM (top dose mostly 75.3 µM), without a hit: at the highest dose activity, negative = inhibition, usual class: inhibitors | 220,000 compounds, 7.3% hits | AID 1030;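 also: potency is read from the fitted curve at half-maximal effect; plate controls were no enzyme wells and a reference inhibitor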
Active calls of the source: *; ? = inconclusive; . = no result shown; ! = not active in a repeat; [ ] = another dose, or the depositor's remark. Sampled rows, rich in hits. Any-hit rate of the full collection: about 9%. Unless noted, calls follow the shape of the dose curve; as a rule, active = well fitted inhibition curve with a large enough effect (not every such curve was filed as active); inconclusive = small, poorly fitted or top-dose-only effect, or another doubt; inactive = no such curve, though single readings can be large or run the other way. Unless noted, % is scaled to controls: 0 for no effect and ±100 for the full control effect.

SMILES | IMPase cell inh | HPGD inh | ALDH1A1 block
O=C(Cn1c(=O)c2ccccc2n(CC(=O)Nc2ccc(Cl)cc2)c1=O)NCCc1ccccc1 | -9.9 | . | .
Cc1ccc(C(=O)Oc2ccc(N3C(=O)CCC3=O)c(C)c2)cc1 | . | . | 12.7%
CC(=O)CCc1ccc(OC(=O)c2cccnc2)cc1 | -1.4 | -8.1% | 3.9%
Cc1ccc(C2=NN3C(C(=O)c4ccccc4)Oc4ccccc4C3C2)cc1 (stereo not given) | 3.0[1.84 µM] | -11.4% | ?
COc1ccc(NC(=O)CSc2nnc(C3CC3)n2N)cc1 | 0.4 | -11.0% | -14.7%
Cc1ccc(-c2noc(=O)n2CC(=O)c2ccc(Cl)cc2)cc1 | . | . | 1.5%
O=C1OCCC1Sc1nnc(-c2cccs2)n1Cc1ccccc1 (stereo not given) | 2.7 | -10.4% | 20µM*
Cc1cc(C)nc(SCC(=O)N2CCOCC2)n1 | 7.9 | -10.6% | 8.2%
O=C(/C=C/c1cccc(Cl)c1)c1nc2ccccc2[nH]1 | 8.8 | ? | 2.24µM*
CCOc1ccc(C2CC(=O)NC(SCC(=O)OC)=C2C#N)cc1 (stereo not given) | 1.6 | -17.5% | -4.8%
CCN(CC)S(=O)(=O)c1ccc(C(=O)Oc2coc(CSc3nc(C)cc(C)n3)cc2=O)cc1 | . | -9.2% | 2.0%
Cc1[nH]n(-c2ccccc2)c(=O)c1-c1ccc(Cl)cc1 | 4.4 | -8.1% | -0.6%
Cc1ccc(S(=O)(=O)N(C)c2ccc(C(=O)N3CCCCC3)cc2)cc1 | 2.0 | 0.398µM* | -7.2%
O=C(NNC(=O)c1cccc(S(=O)(=O)N2CCc3ccccc32)c1)c1ccccc1 | . | . | -2.5%
COc1ccc(C(=O)N2CCC3(CCCN(Cc4ccccc4)C3)CC2)cc1 | . | -7.8% | -4.8%
O=C(NNC(=S)Nc1cccc(C(F)(F)F)c1)c1cccc(Cl)c1 | . | -8.1% | 22.4µM*
COC(=O)N[C@H](c1ccccc1)[C@@]1(C)C[C@@H]1[C@@H](C)C(=O)Nc1ccc2ccccc2c1 | . | -23.4% | 7.94µM*
COC(=O)[C@@]1(Cc2ccc(OC)cc2)[C@H]2c3cc(C(=O)N(C)C)n(Cc4ccccc4)c3C[C@H]2CN1C(=O)c1ccccc1 | . | -2.8% | -0.6%
COc1ccc(-c2nnc3sc(-c4ccccc4OC)nn23)cc1 | -7.4 | ? | -7.9%
Cc1[nH]nc(Sc2ccccn2)c1[N+](=O)[O-] | . | -1.3% | -5.5%
S=c1[nH]nc(CNc2cccc(Cl)c2)o1 | . | . | 31.6µM*
COc1ccc(-c2nc(-c3ccccc3)c(Nc3c(C)cccc3C)o2)cc1 | . | -10.7% | 2.3%
O=C(CSCc1c(F)cccc1Cl)Nc1cccnc1 | . | . | -4.2%
O=S(=O)(c1ccc(NC(=S)NN=C(Cc2ccccc2)Cc2ccccc2)cc1)N1CCOCC1 | . | . | 17.8µM*
COc1ccc2nc(N3C(=O)/C(=C/c4ccc(Cl)cc4)NC3=S)sc2c1 | . | -19.8% | 14.0%
SMILES | IMPase cell inh | HPGD inh | ALDH1A1 block
NC(=O)C1CCN(C(=O)/C=C/c2ccco2)CC1 | . | -21.4% | ?
O=C(Nc1ccc(CN2CCOCC2)cc1)c1ccc(-c2ccc(Cl)cc2Cl)o1 | . | . | 10µM*
CCCc1[nH]nc2c1C(c1ccsc1)C(C#N)=C(N)O2 (stereo not given) | . | . | -12.0%
O=C(CN1CCOCC1)Nc1ncc(Cc2cccc(Cl)c2Cl)s1 | . | -16.6% | 6.6%
CSc1nc2nc(-c3ccccc3)cc(C(F)(F)F)n2n1 | 13.8 | ? | ?
CC(C)CN1CC2(CCN(C(=O)c3cccc(F)c3)CC2)C1 | . | -12.1% | -5.2%
COc1cc(/C=C(\C#N)C(=O)NCC2CCCO2)c([N+](=O)[O-])cc1OC (stereo not given) | 4.5 | 28.2µM* | ?
O=C1SC(SC(=Nc2ccccc2)Nc2ccccc2)C(=O)N1c1ccccc1 (stereo not given) | . | -12.4% | 25.1µM*
CCc1sc(C(C2C(=O)CC(C)(C)CC2=O)C2C(=O)CC(C)(C)CC2=O)cc1[N+](=O)[O-] | . | . | 14.1µM*
CC(=O)NCc1ccc(C(=O)CCl)s1 | . | . | 0.141µM*
CC(C)(C)OC(=O)CC[C@@H](C(=O)N1CCN(C(=O)OC(C)(C)C)CC1)n1cc(C(Cc2ccc(O)cc2)NC(=O)OC(C)(C)C)nn1 (stereo not given in full) | . | . | -9.6%
Cc1cccc(/C=N/NC(=O)C2CCCNC2=O)c1 (stereo not given) | . | 1.9% | -0.3%
O=C(NNc1nc2ccc(Cl)cc2s1)c1cc(-c2cccs2)nc2ccccc12 | . | -17.5% | 34.4%
O=C(c1ccccc1)c1c(O)nc(-c2ccccc2)n(-c2ccccc2)c1=O | . | -15.1% | 6.2%
CC(C)(C)c1cnnn1-c1ccc(C=O)cc1 | 6.1 | 1.3% | 25.1µM*
C/C(O)=C(\C#N)c1nnc2n1CCCCC2 | -2.1 | -13.9% | ?
CCC(CC)C(=O)N1c2ccccc2C(C)(c2ccccc2)CC1(C)C (stereo not given) | -1.7 | . | .
Oc1cc2c(cc1C(c1ccc(Br)cc1)N1CCCC1)OCO2 (stereo not given) | . | . | 2µM*
O=C(/C=C/c1ccc[nH]1)c1ccc(F)cc1 | . | . | -17.6%
COc1ccc(NC(=O)CSc2nc3ccccc3c(=O)n2CCC(=O)N2CCCCC2)cc1 | -2.8 | -5.2% | 15.8µM*
COCC(C)NC(=O)COc1ccc(Cl)cc1Cl (stereo not given) | 7.9 | -26.8% | -4.4%
CC1CCN(C(=O)c2cc(-c3ccccc3O)on2)CC1 | 1.6 | 14.1µM* | 14.1µM*
COc1ccc2c(c1)CN([C@H](C)[C@@H]1CC[C@@H]3[C@H]4CC[C@H]5C[C@@H](O)CC[C@@]5(C)[C@H]4CC[C@]31C)CO2 | . | -3.9% | ?
N#CC1=C(N)Oc2cc(N)ccc2C1C1CCCCC1 (stereo not given) | 8.0 | -11.5% | ?
Cc1onc(-c2cccc(Cl)c2Cl)c1C(=O)O/N=C(\N)c1ccc([N+](=O)[O-])o1 | . | . | 5.01µM*
SMILES | IMPase cell inh | HPGD inh | ALDH1A1 block
COc1cc(N=Nc2cccc(S(N)(=O)=O)c2)c2ccccc2c1N | . | -11.6% | 7.94µM*!
OC(CCN1CCOCC1)(c1ccc(Cl)cc1)C1CCCCC1 (stereo not given) | 21.2 | 2.6% | 7.08µM*
O=c1[nH]c(=S)[nH]c2c1CN(CCCN1CCOCC1)CN2 | . | -3.6% | 8.9%[13.5 µM]
O=C(/C=C/Nc1ccc(F)c(Cl)c1)c1ccco1 | 3.7 | -23.8% | 28.2µM*
CCC(=O)O[C@H](CC(=O)O)C[N+](C)(C)C | -0.1 | -0.8% | -5.7%
C=C(C)CNC(=S)Nc1sc2c(c1C(=O)OCC)CC(C)(C)OC2 | -21.7 | . | 12.6µM*
CCN1C(=O)CC(N2CCC(Nc3ccc(OC)cc3)CC2)C1=O (stereo not given) | 19.2 | -2.4% | ?
CCCOc1ccc(C(=O)NCc2ccco2)cc1 | -5.5 | ? | -3.0%
C=C1c2c(Cl)ccc(O)c2C(O)=C2C(=O)[C@@]3(O)C(O)=C(C(N)=O)C(=O)[C@@H](N(C)C)[C@@H]3[C@@H](O)[C@H]12 | 1.1[20.6 µM] | -21.2% | ?
COc1ccc(CC(NC(C)=O)C(=O)NC2CCN(c3c(Cc4ccccc4)c(C)nc4ncnn34)CC2)cc1OC (stereo not given) | . | ? | 7.6%

Bioassay records deposited in PubChem BioAssay by National Center for Advancing Translational Sciences (NCATS).
